A number with no mark means an inactive call. Calls follow the shape of the dose curve; as a rule, active = well fitted curve in the direction sought with a large enough effect; inconclusive = small, poorly fitted or top-dose-only effect, or another doubt; inactive = no such curve, though single readings can be large; an effect the other way counts as inactive or inconclusive. Inconclusive results are not listed.

Methanococcus maripaludis chaperonin (MmCpn), sequence (Q6LX38 1-543): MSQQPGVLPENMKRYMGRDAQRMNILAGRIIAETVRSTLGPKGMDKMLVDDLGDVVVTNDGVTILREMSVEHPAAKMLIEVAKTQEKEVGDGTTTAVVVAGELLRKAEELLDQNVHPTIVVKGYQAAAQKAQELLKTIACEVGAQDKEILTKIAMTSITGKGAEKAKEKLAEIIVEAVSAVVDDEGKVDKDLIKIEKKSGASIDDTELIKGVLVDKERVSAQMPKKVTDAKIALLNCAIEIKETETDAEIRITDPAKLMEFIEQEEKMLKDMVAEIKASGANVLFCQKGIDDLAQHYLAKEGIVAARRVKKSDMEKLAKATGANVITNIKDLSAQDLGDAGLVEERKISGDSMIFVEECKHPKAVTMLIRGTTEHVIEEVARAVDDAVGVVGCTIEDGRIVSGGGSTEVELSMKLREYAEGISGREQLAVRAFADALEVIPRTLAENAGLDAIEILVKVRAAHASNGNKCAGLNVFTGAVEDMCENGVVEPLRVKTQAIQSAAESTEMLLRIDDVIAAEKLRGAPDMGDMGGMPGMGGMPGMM
Thioredoxin reductase 1, cytoplasmic (Rattus norvegicus), sequence (O89049 whole entry, looked up): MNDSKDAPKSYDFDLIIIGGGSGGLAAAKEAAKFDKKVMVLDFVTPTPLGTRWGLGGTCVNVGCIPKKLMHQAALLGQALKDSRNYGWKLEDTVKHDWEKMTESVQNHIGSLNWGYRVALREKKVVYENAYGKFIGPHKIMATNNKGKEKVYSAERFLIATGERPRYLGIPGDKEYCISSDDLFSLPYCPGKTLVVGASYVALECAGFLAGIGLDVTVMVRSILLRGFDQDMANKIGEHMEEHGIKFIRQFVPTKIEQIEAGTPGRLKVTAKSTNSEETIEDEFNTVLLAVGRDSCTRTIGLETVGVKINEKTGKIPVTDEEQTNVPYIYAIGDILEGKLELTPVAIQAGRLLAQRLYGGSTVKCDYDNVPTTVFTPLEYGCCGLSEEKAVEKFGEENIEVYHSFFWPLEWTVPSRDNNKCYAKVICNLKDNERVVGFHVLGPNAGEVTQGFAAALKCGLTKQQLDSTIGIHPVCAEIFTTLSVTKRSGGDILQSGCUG
M-phase phosphoprotein 8 (Homo sapiens), sequence (Q99549 whole entry, looked up): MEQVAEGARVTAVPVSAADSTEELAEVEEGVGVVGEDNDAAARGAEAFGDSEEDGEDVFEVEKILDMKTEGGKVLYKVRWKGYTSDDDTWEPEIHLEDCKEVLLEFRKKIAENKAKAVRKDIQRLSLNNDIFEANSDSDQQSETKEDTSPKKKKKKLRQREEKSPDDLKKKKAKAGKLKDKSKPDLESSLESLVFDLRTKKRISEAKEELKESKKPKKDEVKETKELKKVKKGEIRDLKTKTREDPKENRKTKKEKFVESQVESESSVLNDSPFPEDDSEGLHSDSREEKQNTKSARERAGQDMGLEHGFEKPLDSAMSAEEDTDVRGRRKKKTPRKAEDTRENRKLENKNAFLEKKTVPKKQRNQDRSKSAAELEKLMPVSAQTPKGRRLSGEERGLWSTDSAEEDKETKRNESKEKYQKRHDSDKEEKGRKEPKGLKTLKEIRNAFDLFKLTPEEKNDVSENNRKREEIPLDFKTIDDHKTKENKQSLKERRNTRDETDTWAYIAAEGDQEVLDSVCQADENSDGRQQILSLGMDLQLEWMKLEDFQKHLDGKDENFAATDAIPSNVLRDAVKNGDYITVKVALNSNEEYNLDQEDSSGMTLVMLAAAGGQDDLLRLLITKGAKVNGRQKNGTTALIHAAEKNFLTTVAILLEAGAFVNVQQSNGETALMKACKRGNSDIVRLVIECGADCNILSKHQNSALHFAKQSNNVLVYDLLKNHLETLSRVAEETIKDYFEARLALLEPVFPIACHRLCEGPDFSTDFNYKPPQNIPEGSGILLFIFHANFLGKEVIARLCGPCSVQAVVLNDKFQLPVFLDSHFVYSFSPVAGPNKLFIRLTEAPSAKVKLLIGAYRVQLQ

One test addresses Thioredoxin reductase 1, cytoplasmic (Rattus norvegicus) (UniProt O89049). Put plainly: qHTS Assay for Substrates of Mammalian Selenoprotein Thioredoxin Reductase 1 (TrxR1) (AID 488772).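 Also: 0% is about no effect; a drop in NADPH fluorescence below the no-compound background marks a TrxR1 substrate.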 As to conditions: purified TrxR1, NADPH consumption substrate assay; series mostly up to 57.1 µM; activity change, negative = NADPH consumption: at the top concentration. Put shortly:
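In this dual-purpose format, potential substrates are identified from the first fluorescence read after selenite addition, not from the 8-minute delta. Rat enzyme is preincubated with NADPH and then with compound at ~22 deg C.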
(In general: In qHTS, concentration-response curves come from the screen itself.)
Turning to `O=c1[nH]c(=O)n([C@H]2C[C@@H](O)[C@@H](CO)O2)cc1C=CBr`, the “activity change, negative = NADPH consumption” value was -10.5%.
Take `CN[C@H](CC(C)C)C(=O)N[C@H]1C(=O)N[C@@H](CC(N)=O)C(=O)N[C@@H]2C(=O)N[C@H]3C(=O)N[C@H](C(=O)N[C@H](C(=O)O)c4cc(O)cc(O)c4-c4cc3ccc4O)[C@H](O)c3ccc(c(Cl)c3)Oc3cc2cc(c3O[C@@H]2O[C@H](CO)[C@@H](O)[C@H](O)[C@@H]2O[C@H]2C[C@](C)(N)[C@H](O)[C@H](C)O2)Oc2ccc(cc2Cl)[C@H]1O`: the “activity change, negative = NADPH consumption” value was -1.25%.
As for `COc1ccc2cc([S+]([O-])Cc3ncc(C)c(OC)c3C)nc2c1`, the “activity change, negative = NADPH consumption” value is -6.52%.

Another test shares this target. Put plainly: qHTS Assay for Inhibitors of Mammalian Selenoprotein Thioredoxin Reductase 1 (TrxR1) (AID 488773).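 Also: drop in NADPH fluorescence over an 8 min run after selenite addition; % is scaled to controls: 0 for no effect and ±100 for the full control effect; nearly all actives have a fitted effect of over 40% in size.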 To be noted: purified TrxR1 enzyme activity; series mostly up to 57.1 µM; activity change, negative = inhibition: at the top concentration. Put shortly: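 Inhibition is scored from the loss of NADPH fluorescence between first and last reads of an 8-min kinetic run. Selenite (400 uM) was the substrate, added after 15 min compound preincubation at room temperature.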
Turning to `O=c1[nH]c(=O)n([C@H]2C[C@@H](O)[C@@H](CO)O2)cc1C=CBr`, the “activity change, negative = inhibition” value is 2.06%.
Same read-out and setting: the value for `CN[C@H](CC(C)C)C(=O)N[C@H]1C(=O)N[C@@H](CC(N)=O)C(=O)N[C@@H]2C(=O)N[C@H]3C(=O)N[C@H](C(=O)N[C@H](C(=O)O)c4cc(O)cc(O)c4-c4cc3ccc4O)[C@H](O)c3ccc(c(Cl)c3)Oc3cc2cc(c3O[C@@H]2O[C@H](CO)[C@@H](O)[C@H](O)[C@@H]2O[C@H]2C[C@](C)(N)[C@H](O)[C@H](C)O2)Oc2ccc(cc2Cl)[C@H]1O` was -3.34%.
In the case of `COc1ccc2cc([S+]([O-])Cc3ncc(C)c(OC)c3C)nc2c1`, the “activity change, negative = inhibition” value was 1.61%.

A further test deals with M-phase phosphoprotein 8 (Homo sapiens) (UniProt Q99549). The test is described as follows: qHTS Validation Assay for Inhibitors for MPP8 Chromodomain Interactions with Methylated Histone Tails (AID 488949).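 Also: AlphaScreen signal from MPP8 chromodomain bound to biotinylated H3K9me3 peptide; top concentration of the series differs between compounds; % is scaled to controls: 0 for no effect and ±100 for the full control effect; nearly all actives have a fitted effect of over 55% in size.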 As to conditions: AlphaScreen MPP8 binding to H3K9me3 peptide; series mostly up to 57.1 µM; activity change, negative = inhibition: at the top concentration. Summed up:
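AlphaScreen proximity signal from streptavidin donor and Ni-chelate acceptor beads (10 ug/mL each) reported binding of MPP8 to trimethyl-K9 H3(1-18) peptide, both at 50 nM. The complex formed 30 min before a 30 min compound exposure at room temperature, in PBS pH 7.4.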
For the compound `O=c1[nH]c(=O)n([C@H]2C[C@@H](O)[C@@H](CO)O2)cc1C=CBr`, the “activity change, negative = inhibition” value is -0.141%.
The same measure, in the same setting: the value for `N=c1ccn2c(n1)O[C@H]1[C@@H](O)[C@@H](CO)O[C@H]12` was 0.768% [at 114 µM].
`CN[C@H](CC(C)C)C(=O)N[C@H]1C(=O)N[C@@H](CC(N)=O)C(=O)N[C@@H]2C(=O)N[C@H]3C(=O)N[C@H](C(=O)N[C@H](C(=O)O)c4cc(O)cc(O)c4-c4cc3ccc4O)[C@H](O)c3ccc(c(Cl)c3)Oc3cc2cc(c3O[C@@H]2O[C@H](CO)[C@@H](O)[C@H](O)[C@@H]2O[C@H]2C[C@](C)(N)[C@H](O)[C@H](C)O2)Oc2ccc(cc2Cl)[C@H]1O`: the “activity change, negative = inhibition” value was 12.5%.

Another test addresses Methanococcus maripaludis chaperonin (MmCpn) (UniProt Q6LX38). Put plainly: High-Throughput Screening for Modulators of Cytosolic Chaperonin Activity: MmCpn Primary Screen (AID 488978). Also: 0% is about no effect. To be noted: Purified MmCpn ATPase activity, ADP HTRF detection, 10 min; series mostly up to 76.9 µM; activity change, negative = inhibition: at the top concentration. Put shortly: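 ATPase activity of 50 nM MmCpn was assayed with 30 uM ATP, 10 minutes at 37C, after a 5 min compound preincubation at room temperature. ADP production was read as HTRF emission at 590 and 665 nm.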
For orientation: In TR-FRET formats the signal depends on donor and acceptor labels being close together.
`O=c1[nH]c(=O)n([C@H]2C[C@@H](O)[C@@H](CO)O2)cc1C=CBr`: the “activity change, negative = inhibition” value is 0.184%.
The same measure, in the same setting: for `CN[C@H](CC(C)C)C(=O)N[C@H]1C(=O)N[C@@H](CC(N)=O)C(=O)N[C@@H]2C(=O)N[C@H]3C(=O)N[C@H](C(=O)N[C@H](C(=O)O)c4cc(O)cc(O)c4-c4cc3ccc4O)[C@H](O)c3ccc(c(Cl)c3)Oc3cc2cc(c3O[C@@H]2O[C@H](CO)[C@@H](O)[C@H](O)[C@@H]2O[C@H]2C[C@](C)(N)[C@H](O)[C@H](C)O2)Oc2ccc(cc2Cl)[C@H]1O` the value was -2.81%.
Consider `COc1ccc2cc([S+]([O-])Cc3ncc(C)c(OC)c3C)nc2c1`, for which the “activity change, negative = inhibition” value was -0.901%.
